Screens deposited in PubChem BioAssay by Johns Hopkins Ion Channel Center.
Kir21 block: blocks the mouse Kir2.1 inward-rectifier potassium channel; P35561; B-score at 10 µM; HEK293-Kir2.1, FluxOR thallium flux fluorescence; hits give low values; AID 1672; hit rate 0.85% among 310,000;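 active = fluorescence ratio B-score at or below minus 3 SD of library scores, with starting-brightness B-score within 2 SD, cut at about -4.2 in these data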;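 note: channel flux triggered by added potassium and thallium sulfate stimulus; B-score of peak minus minimum fluorescence over baseline after thallium stimulus; more negative B-score means stronger Kir2.1 block with less thallium influx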
KCNK9 inh: blocks the human KCNK9 two-pore domain potassium channel. HEK293 KCNK9, FluxOR thallium flux fluorescence; hits give low values. B-score at 10 µM. hit rate 1.2% among 310,000. AID 488922;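 active = ratio B-score over 3 SD below the library mean, with starting fluorescence within 5 SD of its mean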;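 note: negative B-score means less thallium flux so channel inhibition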
ANO1 activ: activators or potentiators of mouse TMEM16A chloride channel; HEK293 TMEM16A/YFP-H148Q/I152L, iodide quench fluorescence; hits give low values; B-score at 10 µM; hit rate 0.3% among 340,000;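 active = fluorescence-ratio B-score plate-corrected deviation score at least 3 library SD below zero, with starting fluorescence score within 5 deviations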;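 note: channel opened by trigger with iodide after compound preincubation; score built on the fluorescence ratio of max minus min over baseline; more negative score means more quench and so TMEM16A activation or potentiation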
Target sequence (Q8BHY3 whole entry, looked up): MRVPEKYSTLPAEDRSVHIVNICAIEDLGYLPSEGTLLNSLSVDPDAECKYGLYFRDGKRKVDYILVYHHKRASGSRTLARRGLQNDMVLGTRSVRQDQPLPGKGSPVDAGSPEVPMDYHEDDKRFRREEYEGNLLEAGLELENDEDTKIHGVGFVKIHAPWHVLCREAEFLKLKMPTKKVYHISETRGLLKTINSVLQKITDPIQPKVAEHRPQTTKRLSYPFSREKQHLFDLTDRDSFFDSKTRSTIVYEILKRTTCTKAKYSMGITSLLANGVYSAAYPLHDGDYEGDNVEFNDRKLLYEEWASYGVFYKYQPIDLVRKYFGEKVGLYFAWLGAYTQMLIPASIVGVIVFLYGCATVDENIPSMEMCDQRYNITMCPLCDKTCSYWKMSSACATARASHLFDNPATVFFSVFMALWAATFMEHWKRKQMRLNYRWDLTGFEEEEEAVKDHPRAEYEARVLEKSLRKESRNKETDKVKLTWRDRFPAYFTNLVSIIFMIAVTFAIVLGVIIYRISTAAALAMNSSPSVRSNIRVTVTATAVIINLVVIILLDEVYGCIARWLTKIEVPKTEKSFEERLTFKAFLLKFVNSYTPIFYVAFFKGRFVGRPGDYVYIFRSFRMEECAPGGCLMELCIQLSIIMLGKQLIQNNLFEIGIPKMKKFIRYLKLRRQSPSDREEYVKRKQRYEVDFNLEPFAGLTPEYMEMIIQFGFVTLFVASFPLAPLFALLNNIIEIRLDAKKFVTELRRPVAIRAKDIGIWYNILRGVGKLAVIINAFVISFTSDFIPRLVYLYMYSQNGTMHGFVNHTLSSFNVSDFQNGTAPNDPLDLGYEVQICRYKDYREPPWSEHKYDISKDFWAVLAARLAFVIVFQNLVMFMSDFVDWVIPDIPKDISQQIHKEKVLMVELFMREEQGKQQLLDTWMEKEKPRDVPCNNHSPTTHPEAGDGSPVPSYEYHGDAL
KCNK3 inh: human KCNK3 channel inhibition, primary screen | B-score at 10 µM | CHO-KCNK3 thallium flux, FluxOR fluorescence; hits give low values | hit rate 0.84% among 340,000 | AID 602410;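 active = B-score under library mean minus 4 SD, starting fluorescence ratio at most library mean plus 5 SD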;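 note: more negative B-score means stronger inhibition of thallium flux through KCNK3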
TMEM16A inh: inhibitors of mouse TMEM16A calcium-activated chloride channel; HEK293 TMEM16A/YFP iodide influx fluorescence, ionomycin; normalized B-score (activity score, 25-100; higher = stronger inhibition) at 10 µM; hit rate 1.2% among 310,000;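 active = ratio plate-corrected score three or more library SD toward inhibition, starting fluorescence score within five deviations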;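 note: score derived from kinetic fluorescence span divided by baseline fluorescence per well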
KCNK9 inh conf: human KCNK9 inhibitor confirmation. inhibition, % at 10 µM. AID 492992. shares compounds with KCNK9 inh. hit rate 43% among 4,900. HEK293 KCNK9 cells, FluxOR thallium flux fluorescence;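 active = thallium signal inhibited by more than 5 SD of the compound-free buffer control wells, on both duplicate plates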;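 note: 0% = assay buffer control wells without compound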
Kir21 sel: selectivity of KCNK9 modulators against mouse Kir2.1; shares compounds with KCNK9 inh; Kir2.1 cells, FluxOR thallium flux fluorescence; inhibition, % at 10 µM; hit rate 4% among 4,900; AID 492993;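 active = thallium signal drop more than 5 SD beyond the mean of the no-compound control wells, seen in both duplicate plates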;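 note: signal is fluorescence rise after thallium addition divided by baseline fluorescence; plate controls were assay buffer only for no effect and full block by chlorpromazine control for full effect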
KCNK9 uninduced: non-induced cell nonspecific activity of KCNK9 modulators; shares compounds with KCNK9 inh; inhibition, % at 10 µM; AID 492997; non-induced KCNK9-HEK293, FluxOR thallium flux; hit rate 40% among 4,900;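 active = thallium signal drop beyond 5 SD of the untreated control mean, on both duplicate plates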;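 note: plate controls were buffer only IC0 wells for no effect and SID17386958 at its maximal inhibitory level for full effect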
TMEM16A reconf: re-confirmation of mouse TMEM16A chloride channel inhibitors | shares compounds with TMEM16A inh | HEK293 TMEM16A/YFP-H148Q, iodide quench fluorescence; ionomycin added to raise cell calcium | inhibition, % at 10 µM | hit rate 39% among 2,300;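 active = mean duplicate percent inhibition, scaled so buffer wells are 0 and the reference blocker 100, over three buffer SD above buffer mean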
HEK293 Ca mobil: alters calcium mobilization in TMEM16A HEK293 cells, counter-screen. shares compounds with TMEM16A inh. TMEM16A/YFP HEK293, Fluo4 calcium mobilization. calcium response (% of ionomycin), % at 10 µM. hit rate 2% among 2,300;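 active = duplicate-averaged calcium signal over 20% of the ionomycin maximum, relative to buffer baseline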;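 note: each well's signal is peak minus trough fluorescence divided by its pre-addition baseline; 0% = buffer wells and 100% = ionomycin wells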
YFP-HEK293 quench: counter-screen for TMEM16A inhibitors: effect in parental YFP-HEK293 cells | AID 652233 | 2,300 tested, under 10 active | iodide YFP quench, ionomycin | YFP ratio F(max-min)/F0 at 10 µM | shares compounds with TMEM16A inh;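 active = yellow fluorescent protein signal ratio exceeding the buffer control mean by over 5 SD of those controls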;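 note: ratio is mean of duplicate wells from kinetic YFP trace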
ClC-1 rat inh: rat ClC-1 inhibition, TMEM16A specificity screen; shares compounds with TMEM16A inh; CHO ClC-1-YFP, iodide influx fluorescence quench; iodide control reads 0, buffer control 100; ratio percent, % at 10 µM; 2,300 tested, under 10 active; AID 652236;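 active = duplicate-mean ratio percent above the mean of iodide-only control wells, which defines zero, plus 5 of their SD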;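 note: higher percent means stronger block of ClC-1 iodide influx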
KCNK3 inh conf: human KCNK3 channel inhibition, confirmation assay. AID 651638. hit rate 99% among 2,400. shares compounds with KCNK3 inh. CHO-KCNK3 thallium flux, FluxOR fluorescence; 0% buffer, 100% carvedilol maximal block. ratio percent of control, % at 10 µM;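 active = ratio percent of control, averaged over triplicates, above buffer control mean plus 5 SD, cut at about 64% in these data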;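 note: ratio is the fluorescence rise from min to max over baseline after thallium stimulus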
KCNK3 uninduced: activity in cells without induced KCNK3 expression; AID 651747; non-induced KCNK3 parental cells, FluxOR thallium flux; hits give low values; thallium flux ratio (lower = more inhibition) at 10 µM; shares compounds with KCNK3 inh; hit rate 40% among 2,400;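 active = thallium flux ratio, averaged over three wells, more than 5 SD below the buffer control mean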;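 note: host cells are CHO cells without KCNK3 induction; ratio is peak minus trough fluorescence over baseline then normalized to buffer controls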
The depositor's hits bear a star; i = inactive; . = no result given. An excerpt weighted towards active compounds, which were near 3.5% of everything screened.

SMILES | Kir21 block | KCNK9 inh | ANO1 activ | KCNK3 inh | TMEM16A inh | KCNK9 inh conf | Kir21 sel | KCNK9 uninduced | others
COC(=O)c1ccc(COc2cc(C)cc3oc(=O)c4c(c23)CCCC4)o1 | 1.8 | -13* | i | -9.1* | i | 26%* | i | i | KCNK3 inh conf=100*;KCNK3 uninduced=i
O=C(O)c1ccc(-[n+]2c(-c3ccccc3)cc(-c3ccccc3)cc2-c2ccccc2)cc1 | -0.64 | i | i | i | i | . | . | .
Cc1ccnc(NS(=O)(=O)c2ccc(N=Cc3c(O)n(C)c(=O)n(C)c3=O)cc2)n1 | -0.01 | i | i | i | i | . | . | .
CCN(CC)C(=O)N[C@H]1C[C@@H]2c3cccc4[nH]cc(c34)C[C@H]2N(C)C1 | -0.08 | i | i | i | i | . | . | . | TMEM16A reconf=i;HEK293 Ca mobil=i;YFP-HEK293 quench=-1;ClC-1 rat inh=-3
CCOc1ccccc1CN1CCCC(C(=O)c2cc(F)ccc2F)C1 (configuration not stated) | -0.09 | i | i | i | i | i | i | i
CCc1sc(C(=O)N2CCC3(CC2)OCCO3)cc1Br | -0.33 | i | i | i | 100* | . | . | . | TMEM16A reconf=i;HEK293 Ca mobil=i;YFP-HEK293 quench=-1;ClC-1 rat inh=-9
CC(C)=CCc1c(O)cc2c(c1O)C(=O)CC(c1ccc(O)cc1)O2 (configuration not stated) | 0.33 | -17* | i | i | 100* | i | i | i | TMEM16A reconf=i;HEK293 Ca mobil=i;YFP-HEK293 quench=-0.95;ClC-1 rat inh=-16
CCOC(=O)c1cnc(SCc2ccc(Cl)c(Cl)c2)nc1N1CC1 | . | . | i | i | . | . | . | .
O=C1NC(=S)N(c2ccc(F)cc2)C(=O)/C1=C\c1ccoc1 | . | . | i | i | . | . | . | .
CN1C(=O)N(C)C(=O)C(NS(=O)(=O)c2ccc(N)cc2)(c2ccccc2)C1=O | . | . | i | i | . | . | . | .
O=C(Cc1ccccc1)N1CCN(Cc2ccccc2Cl)CC1 | -0.52 | i | i | i | 25* | . | . | . | TMEM16A reconf=i;HEK293 Ca mobil=i;YFP-HEK293 quench=-0.98;ClC-1 rat inh=-10
CCOP(=O)(NC(C)C)Oc1ccc(SC)c(C)c1 (configuration not stated) | . | . | i | i | . | . | . | .
CCCCNC(=O)c1c(N)n(CCCOC)c2nc3ccccc3nc12 | -0.94 | -8.7* | i | i | i | i | i | i
CCCCn1c(O)c(/C(CC)=N/N2CCCCC2c2cccnc2)c(=O)[nH]c1=S (configuration not stated) | 4 | -18* | i | i | i | 78%* | i | 56%*
O=S1(=O)N(Cc2ccc(F)cc2)CCCN1Cc1ccccc1Cl | -0.17 | -8.3* | i | -12* | i | 74%* | i | 42%* | KCNK3 inh conf=125*;KCNK3 uninduced=0.14*
Cc1nn(CCC#N)c2c1P(=S)(N1CCCC1)OC(c1ccc(F)cc1)=N2 (configuration not stated) | -3.2 | i | i | i | i | i | i | i
CN1[C@@H]2CCC[C@H]1CC(=O)C2 | . | . | i | i | . | . | . | .
NC(=O)Cn1cc(C(=O)c2ccccc2)c2ccccc21 | 1.1 | i | i | i | i | . | . | .
CC(C)OC(=O)Cc1ccccc1 | . | . | i | i | . | . | . | .
NC(N)=N/N=C/c1ccc(N2CCOCC2)cc1 | -0.94 | i | i | i | i | . | . | .
O=C(c1cc(C(=O)NCc2ccc(Cl)cc2)c(=O)n(Cc2ccc(Cl)cc2)c1)c1cc(F)ccc1O | 1.1 | i | i | i | i | . | . | .
CC(=O)N(C)C1=Nc2ccc(Cl)cc2C(c2ccccc2)=[N+]([O-])C1 | . | . | i | i | . | . | . | .
Cc1ccccc1-n1c(C)cc(/C=C2/C(=O)NC(=O)N(Cc3ccco3)C2=O)c1C | -1.6 | -15* | i | i | i | 34%* | i | 32%* | KCNK3 inh conf=138*;KCNK3 uninduced=0.11*
CC(C)CNC(=O)c1c(N)n(Cc2ccco2)c2nc3ccccc3nc12 | -0.02 | i | i | i | i | . | . | . | TMEM16A reconf=18%*;HEK293 Ca mobil=i;YFP-HEK293 quench=-1;ClC-1 rat inh=-8
Oc1c(Cl)cccc1Cc1cc(Cl)cc(Cl)c1O | . | . | i | i | . | . | . | .
SMILES | Kir21 block | KCNK9 inh | ANO1 activ | KCNK3 inh | TMEM16A inh | KCNK9 inh conf | Kir21 sel | KCNK9 uninduced | others
CC(=O)Nc1ccccc1C(=O)OCC(=O)c1ccc2ccccc2c1 | 2.5 | i | i | i | i | i | i | i
CC1CCC(C(C)C)C(OC(=O)Cn2c(COc3ccccc3)[n+](C)c3ccccc32)C1 (configuration not stated) | -17* | -12* | i | -8.9* | i | 74%* | 77%* | i | KCNK3 inh conf=122*;KCNK3 uninduced=i
Cc1ccccc1CN1CCCN(Cc2ccc(Cl)cc2)S1(=O)=O | -0.16 | -21* | i | i | i | 72%* | i | 38%* | KCNK3 inh conf=119*;KCNK3 uninduced=i
C/C(=N\N1CCCCC1c1cccnc1)c1c(O)n(C2CCCCC2)c(=S)[nH]c1=O (configuration not stated) | 0.67 | -14* | i | i | i | 75%* | i | 56%*
N#Cc1ccccc1Cn1cc(C(=O)c2cccs2)c2ccccc21 | -0.55 | -8.1* | i | i | i | i | i | 34%*
C/C(=C\c1ccc(N(C)C)cc1)[N+](=O)[O-] | 0.4 | i | i | i | i | . | . | .
COc1ccccc1CN1CCCC(C(=O)c2ccccc2SC)C1 (configuration not stated) | -0.04 | i | i | i | i | i | i | i
